As a reminder, the inhibition is the relative decrease from the control value, in per cent.

The campaign covered roughly 340,000 compounds. About 3,400 (1%) were called active. Many of the other results were omitted from the sample, so actives are more common in it than they were. A number with no mark means an inactive call.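 The calls were made as follows: active = inhibition above the mean over all tested compounds plus 3 SD (cut at about 4.2% in these data); inactive = the rest.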

In the experiment the target is Nuclear receptor subfamily 0 group B member 1 (Homo sapiens) (UniProt P51843). As to the kind of experiment: relief of DAX1 transcriptional repression – cell-based, HEK293, Gal4-DAX1, luciferase luminescence, primary screen (AID 504766).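 Also: 0% = DAX1-transfected cells with DMSO and 100% = empty-vector control cells with DMSO; inhibition shows as a rise in luminescence from relieved DAX1 repression.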 As to conditions: HEK293 Gal4-DAX1 luciferase reporter, at 6.75 µM, hits give high values.
Nuclear receptor subfamily 0 group B member 1 (Homo sapiens), sequence (P51843 207-470 limits assumed): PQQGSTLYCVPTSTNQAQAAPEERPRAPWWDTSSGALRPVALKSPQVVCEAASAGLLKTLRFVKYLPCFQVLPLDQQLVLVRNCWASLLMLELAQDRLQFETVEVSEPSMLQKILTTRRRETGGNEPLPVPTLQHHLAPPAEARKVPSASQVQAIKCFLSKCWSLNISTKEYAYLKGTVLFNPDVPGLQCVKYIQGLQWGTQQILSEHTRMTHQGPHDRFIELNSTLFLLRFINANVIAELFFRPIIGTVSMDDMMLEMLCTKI
Turning to `COc1ccc(Cl)cc1NC(=O)CN(C)C(=O)c1cn(-c2ccccc2)nc1-c1cccs1`, the inhibition was -0.65%.
Consider `COc1ccc(C(=O)OCC(=O)NCC2CCCO2)cc1[N+](=O)[O-]` (configuration not stated), for which the inhibition is 4.91% (active).
The figure for `COC(=O)/C(C#N)=C/c1occc1C` is -0.79%; for `CC(C)CC1C(=O)N(Cc2cn(CC3CCCCC3)nn2)CCS(=O)(=O)N1Cc1ccc(-c2ccc(Cl)cc2)cc1` (configuration not stated) it is 0.42%.
The figure for `C[C@H](CO)N1C[C@H](C)[C@@H](CN(C)C(=O)c2cccc(F)c2)Oc2cc(-c3cncnc3)ccc2S1(=O)=O` is 1.05%; for `CCn1c(CN2C(=O)CSc3ccccc32)n[nH]c1=S` it is 7.22% (active); for `O=C(COc1ccccc1F)NNC(=O)c1cc(Br)ccc1Cl` it is 0.63%.
To `Cc1nc(-c2ccccc2)sc1C(=O)/C=C/N(C)C` belongs 3.31%; to `c1ccc2cc(OCCN3CCCC3)ccc2c1`, 0.12%; to `COCCCn1c(C(=O)NC2CCCCC2)cc2c(=O)n3cccc(C)c3nc21`, -1.22%.
In the case of `Cc1ccccc1NC(=O)Cc1nc(COC(=O)C(C)(C)Oc2ccc(Cl)cc2)cs1`, the inhibition was -0.05%.
To `Cc1cc(C)nc(NC(=O)c2cccc([N+](=O)[O-])c2)c1` belongs 0.73%; to `FC(F)(F)c1cccc(Cc2noc(CN3CCC(N4CCCCC4)CC3)n2)c1`, 0.44%.
The figure for `Cc1ccccc1OS(=O)(=O)c1cccc([N+](=O)[O-])c1` is 1.42%.
To `C[C@@H]1CN([C@@H](C)CO)C(=O)c2cc(Br)cnc2O[C@H]1CN(C)Cc1ccc(-c2ccccc2)cc1` belongs 0%; to `CCCCCC(=O)N1C[C@H](O)[C@@H](n2cc(COC(=O)c3ccccc3)nn2)C[C@@H]1c1ccc(C)cc1`, 0.45%.
Turning to `Cc1ccc(C(=O)OC2CCCN(C)C2)cc1` (configuration not stated), the inhibition is 1.89%.
The figure for `NC(=O)CSc1nnc(-c2cccc(S(=O)(=O)N3CCOCC3)c2)o1` is 0.86%; for `CCOc1cc(/C=N/NC(=O)c2ccncc2)cc(Br)c1O` it is -0.05%.
Consider `C[C@H]1CN([C@@H](C)CO)C(=O)c2cc(Br)cnc2O[C@H]1CN(C)S(=O)(=O)c1cccs1`, for which the inhibition is 0.93%.
To `CCC(Oc1ccccc1)C(=O)OCC(=O)Nc1c(C)nn(-c2ccccc2)c1C` (configuration not stated) belongs 0.21%; to `C[C@H]1CN([C@@H](C)CO)S(=O)(=O)c2ccc(Br)cc2O[C@H]1CN(C)C(=O)c1cnccn1`, -0.34%.
`COc1ccc(NC2CCCN(C(=O)c3ccccc3-c3ncc[nH]3)C2)cc1` (configuration not stated): the inhibition was -0.18%.
In the case of `CCOC(=O)C1(C(F)(F)F)N=C(N(C)C)OC(N(C)C)=N1`, the inhibition is 5.05% (active).
The figure for `COc1cc(NC(=O)CSc2nnc3ccc(-c4ccncc4)nn23)cc(OC)c1` is 0.29%; for `COc1ccc(C(C(=O)NC(C)(C)C)N(C(=O)Cn2nnc3ccccc32)c2ccc(C(C)=O)cc2)cc1O` (configuration not stated) it is 5.46% (active); for `O=C(NCC(=O)N(c1ccccc1)C(C(=O)NCC1CCCO1)c1ccccc1)c1cccs1` (configuration not stated) it is -0.74%.
The figure for `O=C(CN1CCN(c2ccccc2F)CC1)c1ccc2c(c1)OCO2` is -0.06%; for `Fc1ccccc1/C=N/Nc1cc(N2CCCCC2)ncn1` it is 9.97% (active).
The figure for `O=C(N=C1SC2CS(=O)(=O)CC2N1Cc1ccccc1)c1ccccc1` (configuration not stated) is 4.11%.
`CC(Sc1ccc(S(=O)(=O)N2CCN(C)CC2)cn1)C(=O)NC1CCCC(C)C1C` (configuration not stated): the inhibition is 0.86%.
Regarding `Cn1c(=O)c([N+](=O)[O-])c(Oc2ccccc2)c2ccccc21`, the inhibition was 1.91%.
As to `O=C(Nc1ccc(S(=O)(=O)N2CCCCC2)cc1)C1CC(=O)N(c2ccc(F)cc2)C1` (configuration not stated), the inhibition was -1.03%.
To `O=C(NCCCn1ccnc1)c1cc(-c2ccccc2)on1` belongs 4.72% (active); to `CCc1nnc(NC(=O)c2ccco2)s1`, 1.93%.
On to `Cc1ccc(Cc2c(-c3ccccc3)nc3ccc(Cl)cn23)cc1`, for which the inhibition was -0.15%.
To `CCOc1ccc2cc(C#N)c(SCC(=O)OC)nc2c1` belongs 4.25% (active); to `C/C(=N\NC(=S)NC1CCCCC1)c1ccc(C)o1`, 0.98%; to `O=C(NCCOc1ccccc1)N1[C@H]2CC[C@@H]1C=C(c1ccc(F)cc1OCc1ccccc1)C2`, 0.36%.
To `O=C(O)c1ccc(S(=O)(=O)N2CCOCC2)o1` belongs 6.4% (active); to `Cc1ccc(S(=O)(=O)N2C[C@H]3C(=O)C[C@@H](c4cccc5ccccc45)N(S(=O)(=O)c4ccc(C)cc4)[C@H]3C[C@H]2c2ccc(Cl)cc2)cc1`, -0.08%; to `CCc1c(N=O)c(-c2ccccc2)n(O)[n+]1[O-]`, 0.23%.
The figure for `CNC(=O)C[C@H]1C(=O)N(c2ccc(OC)cc2)C[C@@H]1Cc1ccccc1` is 0.14%; for `COc1ccc(-c2noc(-c3cccc(OC)c3OC)n2)cc1OC` it is 4.33% (active).
Regarding `CSc1nnnn1-c1c(C)cc(C)cc1C`, the inhibition was 5.68% (active).
For the molecule `C[C@H]1CN([C@@H](C)CO)C(=O)c2cc(-c3ccccc3F)cnc2O[C@H]1CN(C)C(=O)C1CCOCC1`, the inhibition was 1.09%.
The figure for `Cc1cccc(OCC(=O)Nc2ccc(C(=O)O)cc2NC(=O)COc2cccc(C)c2)c1` is 0.91%; for `C[C@@H]1CN([C@@H](C)CO)C(=O)c2c(c3ccccc3n2C)-c2ccccc2CO[C@H]1CN(C)C(=O)C1CC1` it is 0.47%.
With `Cc1ccc(NC(=O)N2CCC(O)(c3cccnc3)CC2)cc1`, the inhibition was 4.28% (active).
To `CC1=C(C(=O)N2CCOCC2)CC(CC(=O)NCCN2CCOCC2)C(=O)N1CCC1=CCCCC1` (configuration not stated) belongs 1.93%; to `COc1ccc(C(=O)OCC(=O)NCCCc2ccccc2)cc1OC`, -0.04%; to `O[C@H]1CN(Cc2cccs2)[C@@H](c2ccc(Cl)cc2)C[C@@H]1n1cc(C2CC2)nn1`, 0.8%.
Regarding `CCCCCCn1c(=O)n2n(c1=O)C[C@]1(OC(=O)NCc3ccc(OC)c(OC)c3)CN(S(=O)(=O)c3ccc(C)cc3)C[C@]1(O)C2`, the inhibition was -0.07%.
On to `CCc1ccc(N(CC(=O)Nc2sc3c(c2C(=O)OC)CCCC3)S(C)(=O)=O)cc1`, for which the inhibition was 5.84% (active).
On to `COc1ccc(S(=O)(=O)N2CCC(C(=O)NCCC(=O)NCCc3cccc(F)c3)CC2)cc1`, for which the inhibition is 0.25%.
Turning to `OCCC1CN(Cc2ccccc2-c2ccco2)CCN1Cc1ccsc1` (configuration not stated), the inhibition is -0.73%.
The figure for `Cc1ccc(-c2ccc(CN3C(C(C)C)C(=O)N(Cc4cn(CCC5OCCCO5)nn4)CCS3(=O)=O)cc2)cc1` (configuration not stated) is -0.79%.
The figure for `C[C@H]1CN([C@@H](C)CO)C(=O)CCCn2nncc2CO[C@@H]1CN(C)Cc1ccc(Oc2ccccc2)cc1` is -1.44%; for `CC1(C)CC(=O)C(CC(=O)N2CCC(Cc3ccccc3)CC2)C(=O)C1` it is 3.82%; for `COc1ccc2nc(SCc3ccccc3)nc(C)c2c1` it is 4.59% (active).
To `O=C(Nc1cc(F)ccc1F)c1ccc2c(=O)n3c(nc2c1)CCC3` belongs 3.09%; to `Cc1cc(Cl)ccc1C(=O)C1CCCN(C(=O)c2ccc3c(c2)OCO3)C1` (configuration not stated), 0.21%.

For the origin of these results see PubChem BioAssay AID504766 (The Scripps Research Institute Molecular Screening Center, 2011).
